Source: PubChem
BJeLR viability – kills HRASV12-expressing BJeLR cells. BJeLR (HRASV12) viability, CellTiter-Glo ATP luminescence, 48 h. 300,000 compounds, 0.17% hits. AID 1554. inhibition, % (concentration not given with the values); in the data active means inhibition above about 50%
CCHFV vOTU inh – CCHFV vOTU protease inhibition | Pep-AMC fluorescence | inhibition, % at 11.5 µM | 370,000 compounds, 0.55% hits; in the data active means inhibition above about 30%; further: 0% = vehicle wells with enzyme and 100% = no enzyme wells
DUSP3 inh – DUSP3 (human) phosphatase inhibition; inhibition, % at 13.3 µM; P51452; recombinant VHR phosphatase, pNPP absorbance; AID 1654; 290,000 compounds, 0.52% hits; in the data active means inhibition above about 50%
Target sequence (P51452 whole entry, looked up): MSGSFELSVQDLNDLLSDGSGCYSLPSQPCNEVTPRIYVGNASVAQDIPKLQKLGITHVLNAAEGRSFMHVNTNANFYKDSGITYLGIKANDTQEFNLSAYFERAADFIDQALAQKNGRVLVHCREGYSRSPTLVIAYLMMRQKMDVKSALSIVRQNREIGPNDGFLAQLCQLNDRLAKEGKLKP
MazF activator – MazEF (E. coli) toxin RNase activation. P0AE70. activation, % at 20 µM. FAM/BHQ RNA-DNA oligo cleavage fluorescence, 5 h. 350,000 compounds, 0.32% hits; in the data active means activation above about 50%
Target sequence (P0AE70 whole entry, looked up): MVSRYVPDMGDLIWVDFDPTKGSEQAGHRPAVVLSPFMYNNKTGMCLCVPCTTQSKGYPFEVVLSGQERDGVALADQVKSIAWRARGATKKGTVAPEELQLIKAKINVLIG
3CLpro inhibitor – SARS-CoV 3CLpro protease inhibition; recombinant SARS-CoV 3CLpro, quenched FRET peptide cleavage; P0C6X7; 290,000 compounds, 0.14% hits; inhibition, % at 6 µM; in the data active means inhibition above about 12%
* marks the source's active call; other numbers are inactive results; i = inactive; . = no result given. Compounds with a hit are over-represented: about 1.4% of the library has one in this group of screens.

SMILES | BJeLR viability | CCHFV vOTU inh | DUSP3 inh | MazF activator | 3CLpro inhibitor
O=C(/C=C/c1ccco1)NC(=S)Nc1ccccc1N1CCCC1 | -8.6 | 21.6 | 56.3* | 9.8 | 1.2
CCN(CC)C(=O)CSc1nnc(-c2ccc(C(C)(C)C)cc2)n1-c1ccc(Cl)cc1 | . | 11.9 | . | . | .
O=C(Cc1ccccc1)Nc1nnc(-c2cccnc2)s1 | . | 0.9 | . | . | .
CC(c1ccccc1)n1cc(C(=O)N2CCCC2)nn1 (stereo not drawn) | . | -3.9 | . | . | .
CCOc1ccc(/C=N/NC(=O)CN2CCCCC2)cc1OCC | 5.8 | -3.4 | 53.9* | 8.7 | -3.0
Cc1cc(NC(=O)CSc2nnc(CNC(=O)c3c(F)cccc3F)o2)no1 | 0.2 | 11.8 | 52.8* | -1.9 | 5.9
CN1CCc2c(sc3c2C(=O)NC(/C=C/c2ccco2)N3)C1 (stereo not drawn) | -1.2 | -13.3 | . | 66.1* | -0.7
O=C(c1ccccc1)[C@@H]1[C@@H](C(=O)c2ccc(F)cc2)[C@@]2(C(=O)Nc3ccccc32)[C@H]2c3ccccc3C=CN12 | 0.1 | 84.0* | 4.6 | -2.9 | -6.7
CCCOc1ccc(C2c3c(oc4cc(C)c(C)cc4c3=O)C(=O)N2CCCN(C)C)cc1 (stereo not drawn) | -2.4 | 9.9 | 25.2 | 38.3 | -1.1
CCCC#Cc1ccc(CC[C@H]2O[C@H]3CC[C@@H](CO)O[C@H]3C[C@H]2NC(=O)CN2CCOCC2)cc1 | . | 11.7 | . | . | .
COC(=O)[C@]12C[C@H](CC(=O)NCc3cccc(C(F)(F)F)c3)C(=O)N(Cc3ccc(Cl)cc3Cl)C1=C[C@H](COCc1ccccc1)O[C@@H]2C | . | 15.3 | . | . | .
CCC(CC)NC(=O)CCc1nc2ccccc2c(=O)[nH]1 | 4.5 | -9.4 | 51.4* | 3.0 | -2.9
[O-][n+]1cccc2c(Br)cc(Br)c(O)c21 | 4.1 | -1.7 | 28.3 | 3.5 | 0.1
CN(C)c1ccc(N=Cc2nc(-c3ccccc3)oc2OC(=O)c2cccc(Cl)c2)cc1 | 2.3 | 2.0 | 32.8 | 125.8* | 4.2
O=C(Nc1ccccc1Oc1ccccc1)NC1CCCCN(Cc2cccc(Cl)c2)C1=O (stereo not drawn) | . | 6.3 | . | . | .
CN(C)c1nc(N(C)C)nc(N(C#N)CN2C(=O)c3ccccc3C2=O)n1 | -1.0 | . | 51.9* | . | 0.2
CCOC(=O)C1=C(C)NC2=C(C(=O)C(C(=O)OCC)C(c3ccco3)C2)C1c1ccccn1 (stereo not drawn) | -3.3 | -36.6 | -5.7 | 62.5* | 0.5
CCOC(=O)Cc1nc(N2CCN(CCN)CC2)c2c(C)c(C(=O)OCC)sc2n1 | . | -20.5 | . | . | .
CC(C)NC(=O)C1C(c2ccccc2)=Nc2ccccc2N1C(=O)c1ccc(C(F)(F)F)cc1 (stereo not drawn) | . | 6.5 | . | . | .
N#Cc1cc2cc3c(cc2nc1SCC(=O)N1CCCC1)OCCO3 | -3.6 | . | 6.4 | 0.7 | -2.9
CC(C(=O)OCC(=O)c1ccccc1)N1C(=O)C2C3CCC(C3)C2C1=O (stereo not drawn) | 3.9 | -9.9 | 54.4* | -3.6 | 2.2
COc1ccc(S[C@]2(C(=O)N3CCN(c4ncccn4)CC3)CC(=O)N(C(=O)Nc3ccc(C)c(Cl)c3)[C@@H]2c2ccc(OC)cc2)cc1 | . | 0.8 | . | . | .
Oc1cc2c(cc1O)C1c3ccc(O)c(O)c3OCC1(O)C2 (stereo not drawn) | . | -5.2 | 21.1 | 263.9* | 4.0
COC(=O)c1ccc(/C=N/Nc2nc(-c3ccc(C)cc3)cs2)cc1 | 12.7 | . | 0.4 | 52.4* | 0.1
CCCCNC(=O)C[C@@H]1C[C@@]2(C(=O)OC)CC(C)(C)CC=C2N(CCc2ccc(OC)c(OC)c2)C1=O | . | 0.9 | . | . | .
SMILES | BJeLR viability | CCHFV vOTU inh | DUSP3 inh | MazF activator | 3CLpro inhibitor
CCN(CCNc1ccc([N+](=O)[O-])c2cccnc12)S(=O)(=O)c1ccccc1 | 4.8 | 4.9 | 17.6 | 138.3* | 3.1
C=CCN1[C@H](C#N)[C@@H](c2ccc(C#Cc3cccnc3)cc2)[C@H]1CO | . | -3.8 | . | . | .
CCOc1ccccc1CN1CCNC(=O)C1CC(=O)NC1CCCCCC1 (stereo not drawn) | 7.1 | -4.6 | -3.6 | -3.2 | -2.6
Cc1ccc(C(=O)Oc2cc(N)n(S(=O)(=O)c3ccc(F)cc3)n2)cc1 | -0.2 | 12.4 | 0.0 | 67.6* | 0.5
O=c1c2ccccc2nc2n1CCC2 | -4.4 | 12.6 | 42.5 | 16.0 | 5.6
O=C(N=Nc1c(O)[nH]c2ccc([N+](=O)[O-])cc12)c1ccccc1Cl | 6.6 | -13.2 | 56.6* | 2.0 | 2.5
COc1ccc(OC)c(NC(=O)c2ccccc2N(Cc2ccccc2)C(=O)C(C)Cl)c1 (stereo not drawn) | . | -4.6 | . | . | .
CC(C)(C)C(=O)Nc1nc(C2CCCN2S(=O)(=O)c2ccc(Cl)cc2)cs1 (stereo not drawn) | -1.3 | 6.0 | 5.7 | 50.5* | 5.4
O=C(CN1C(=O)COc2ccccc21)N1CCCC1 | 2.3 | -6.0 | 55.5* | -8.5 | -0.1
CCN(CC)c1ccc(N=Cc2ccc(N(CC)CC)cc2O)cc1 | 1.2 | 24.3 | -12.2 | 162.2* | 0.4
COC(=O)CSc1nc2cc(C)cc(C)c2cc1C#N | -5.7 | -3.2 | 29.4 | 131.4* | 6.2
CCOC(=O)[C@]12CCCC3=C1N(CCC3)C(=O)[C@@H](CC(=O)NCCCOC)C2 | . | 0.9 | . | . | .
O=c1cc(C(F)(F)F)c2cc3c4c(c2o1)CCCN4CCC3 | 3.8 | 0.5 | -12.5 | i | -6.6
CCCCCN1CCCCC(NC(=O)c2ccc(F)c(F)c2)C1=O (stereo not drawn) | . | 7.9 | . | . | .
COc1ccc([C@H]2OC(=O)C[C@@H]2C(=O)N2CCCCC2)cc1OC | . | 8.5 | . | . | .
CC1(C)Cc2nc(-c3ccccc3)nc(SCC(=O)N3CCOCC3)c2CO1 | -5.1 | -4.4 | 38.7 | 3.6 | -5.4
O=C(COC(=O)c1ccccc1SCC(=O)N1CCCC1)Nc1ccccc1C(F)(F)F | 5.1 | -7.7 | 49.1 | 1.2 | -4.0
Cc1cccn2c(=O)c(/C=C(\C#N)C(=O)NCc3ccco3)c(N3CCCC(C)C3)nc12 (stereo not drawn) | -21.4 | 3.6 | 55.4* | 6.4 | 0.7
CC1(C)CC(=O)C2=C(C1)OC(N)=C(C#N)C21CCN(Cc2ccccc2)CC1 | -17.5 | -9.8 | 21.3 | 50.3* | 4.8
ClC1=C(Cl)C(Cl)=C(Cl)C1=C/C=C/c1ccccc1 | 89.4* | 8.4 | -4.9 | -6.1 | -1.1
Cc1[nH][nH]c(=O)c1C(c1ccc(-c2ccc(Cl)c(Cl)c2)o1)c1c(C)[nH][nH]c1=O | -9.0 | 43.1* | 24.3 | -17.2 | 1.8
COc1ccc(OC)c(/C=C2\SC(=S)N(NS(=O)(=O)c3ccccc3)C2=O)c1 | -0.9 | 24.7 | -9.5 | -6.7 | 2.1
CCOC(=O)[C@H]1[C@H]2COc3ccc(Br)cc3[C@@H]2N2C(=O)CN(Cc3ccc(C)cc3)C(=O)[C@@]12C | . | 9.0 | . | -0.9 | .
C=CC[C@H](CC(=O)N(CCO)Cc1ccccc1)C(=O)N[C@H](COC(=O)[C@H](CC=C)CC(=O)OC(C)(C)C)Cc1c[nH]c2ccccc12 | . | 24.3 | . | -1.3 | .
CC(=O)Nc1ccc(C2=NN(C)C(=NCc3ccccc3)SC2)cc1 | 6.7 | 7.3 | 51.3* | 11.2 | -2.9
CCCCCCN1CCS(=O)(=O)N(Cc2ccc(OC)cc2)C(C(=O)OC)C1 (stereo not drawn) | . | 5.7 | . | . | .
N#CCC[C@H]1CC[C@]2(CCCN(C(=O)c3ccno3)C2)O1 | . | 8.4 | . | . | .
